In PubChem BioAssay AID1159580 (chemical genetic matrix, 2015):
In all, about 5,500 compounds went through this assay and about 2,000 (36%) were called active. About 18% were inconclusive and are not listed. No stated cut-off is given here; in the data, active means normalized growth mostly below about 0.91 (no sharp cut-off); inconclusive means no clear call, values can overlap the other calls; inactive means mostly above about 0.92. Some of the results follow.

Assay: chemical genetic growth profiling, strain panel (AID 1159580);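 further: tested at 20 µM; growth read once vehicle control cultures reached saturation at 30 °C; 1 = growth at the plate median or of vehicle wells; lower values mean less growth of the strain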
Conditions: S. cerevisiae deletion strains, growth OD
[1] = locus YAR019C, strain CDC15, hits give low values
[2] = locus YBL105C, strain PKC1, hits give low values
[3] = locus YBR135W, strain CKS1, hits give low values
[4] = locus YBR136W, strain MEC1, hits give low values
[5] = locus YBR160W, strain CDC28, hits give low values
[6] = locus YDL017W, strain CDC7, hits give low values
[7] = locus YDL028C, strain MPS1, hits give low values
[8] = locus YDL101C, strain DUN1, hits give low values
[9] = locus YDL108W, strain KIN28, hits give low values
[10] = locus YDL132W, strain cdc53, hits give low values
[11] = locus YDL214C, strain PRR2, hits give low values
[12] = locus YDR052C, strain DBF4, hits give low values
[13] = locus YDR054C, strain cdc34, hits give low values
[14] = locus YDR226W, strain ADK1, hits give low values
[15] = locus YDR477W, strain SNF1, hits give low values
[16] = locus YER123W, strain YCK3, hits give low values
[17] = locus YER133W, strain GLC7, hits give low values
[18] = locus YFL009W, strain cdc4, hits give low values
[19] = locus YFL029C, strain CAK1, hits give low values
[20] = locus YFR003C, strain YPI1, hits give low values
[21] = locus YFR019W, strain FAB1, hits give low values
[22] = locus YFR028C, strain CDC14, hits give low values
[23] = locus YGR040W, strain KSS1, hits give low values
[24] = locus YGR052W, strain FMP48, hits give low values
[25] = locus YGR092W, strain DBF2, hits give low values
[26] = locus YHR030C, strain SLT2, hits give low values
[27] = locus YHR079C, strain IRE1, hits give low values
[28] = locus YHR082C, strain KSP1, hits give low values
[29] = locus YHR205W, strain SCH9, hits give low values
[30] = locus YIL147C, strain SLN1, hits give low values
[31] = locus YJL095W, strain BCK1, hits give low values
[32] = locus YJL128C, strain PBS2, hits give low values
[33] = locus YJL157C, strain FAR1, hits give low values
[34] = locus YJR016C, strain ILV3, hits give low values
[35] = locus YJR066W, strain TOR1 (second series), hits give low values
[36] = locus YJR066W, strain TOR1, hits give low values
[37] = locus YKL048C, strain ELM1, hits give low values
[38] = locus YKL067W, strain YNK1, hits give low values
[39] = locus YKL101W, strain HSL1, hits give low values
[40] = locus YKL193C, strain SDS22, hits give low values
[41] = locus YKL203C, strain TOR2, hits give low values
[42] = locus YLR113W, strain HOG1, hits give low values
[43] = locus YLR133W, strain CKI1, hits give low values
[44] = locus YLR403W, strain SFP1, hits give low values
[45] = locus YML070W, strain DAK1, hits give low values
[46] = locus YMR001C, strain CDC5, hits give low values
[47] = locus YMR205C, strain PFK2 (second series), hits give low values
[48] = locus YMR277W, strain FCP1, hits give low values
[49] = locus YNL006W, strain LST8, hits give low values
[50] = locus YNL020C, strain ARK1, hits give low values
[51] = locus YNL161W, strain CBK1, hits give low values
[52] = locus YNL183C, strain NPR1, hits give low values
[53] = locus YNL207W, strain RIO2, hits give low values
[54] = locus YNL222W, strain SSU72, hits give low values
[55] = locus YNL307C, strain MCK1 (second series), hits give low values
[56] = locus YOL078W, strain AVO1, hits give low values
[57] = locus YOL136C, strain PFK27, hits give low values
[58] = locus YOR061W, strain CKA2, hits give low values
[59] = locus YOR119C, strain RIO1, hits give low values
[60] = locus YOR231W, strain MKK1, hits give low values
[61] = locus YOR329C, strain SCD5, hits give low values
[62] = locus YPL031C, strain PHO85, hits give low values
[63] = locus YPL153C, strain RAD53, hits give low values
[64] = locus YPL204W, strain HRR25, hits give low values
[65] = locus YPL209C, strain IPL1, hits give low values
[66] = locus YPL256C, strain CLN2, hits give low values
[67] = locus YPR025C, strain CCL1, hits give low values
[68] = locus YPR106W, strain ISR1, hits give low values
[69] = locus YPR111W, strain DBF20, hits give low values
[70] = strain NNK1, hits give low values
[71] = strain TSCII, hits give low values

Measured: normalized growth

NNC(=O)c1csc(Cc2c(Cl)sc3ccc(Cl)cc23)n1
inactive: [1] 0.979 | [2] 0.983 | [3] 1 | [4] 0.993 | [5] 0.996 | [6] 0.985 | [7] 0.996 | [8] 0.985 | [9] 1 | [10] 0.975 | [11] 1.02 | [12] 0.986 | [13] 0.968 | [14] 0.996 | [15] 0.979 | [16] 1.01 | [17] 0.979 | [18] 0.991 | [19] 0.971 | [20] 0.994 | [21] 0.992 | [22] 0.994 | [23] 0.988 | [24] 1.11 | [25] 0.969 | [26] 1 | [27] 0.977 | [28] 1.04 | [29] 1.01 | [30] 0.99 | [31] 0.994 | [32] 0.998 | [33] 0.994 | [34] 0.981 | [35] 0.983 | [36] 1.05 | [37] 1 | [38] 1 | [39] 1.02 | [40] 0.983 | [41] 1.04 | [42] 1.07 | [43] 1 | [44] 0.978 | [45] 1.01 | [46] 0.989 | [47] 1.01 | [48] 0.981 | [49] 0.998 | [50] 0.999 | [51] 0.983 | [52] 1.03 | [53] 0.983 | [54] 0.986 | [55] 1.01 | [56] 0.976 | [57] 1 | [58] 1.01 | [59] 1.07 | [60] 0.986 | [61] 0.99 | [62] 0.984 | [63] 0.974 | [64] 0.971 | [65] 0.984 | [66] 1.03 | [67] 0.995 | [68] 0.998 | [69] 0.992 | [70] 0.984 | [71] 0.982

COc1ccc(C(=O)NCc2csc3ccc(Cl)cc23)cc1OC
inactive: [1] 0.971 | [2] 0.97 | [3] 0.985 | [4] 0.975 | [5] 0.975 | [6] 0.982 | [7] 0.986 | [8] 0.973 | [9] 0.981 | [10] 0.979 | [11] 0.986 | [12] 0.971 | [13] 0.955 | [14] 0.975 | [15] 0.982 | [16] 0.977 | [17] 0.978 | [18] 0.97 | [19] 0.974 | [20] 0.977 | [21] 1 | [22] 0.977 | [23] 0.994 | [24] 1.05 | [25] 0.981 | [26] 1.03 | [27] 1.01 | [28] 1.05 | [29] 0.972 | [30] 0.975 | [31] 1.05 | [32] 0.92 | [33] 0.988 | [34] 0.975 | [35] 1.01 | [36] 1.07 | [37] 0.98 | [38] 0.987 | [39] 0.994 | [40] 0.977 | [41] 1.05 | [42] 0.92 | [43] 0.976 | [44] 0.994 | [45] 0.983 | [46] 0.979 | [47] 0.986 | [48] 0.973 | [49] 0.983 | [50] 0.985 | [51] 0.975 | [52] 0.999 | [53] 0.962 | [54] 0.972 | [55] 0.972 | [56] 0.977 | [57] 0.98 | [58] 1 | [59] 1.05 | [60] 0.983 | [61] 0.975 | [62] 0.994 | [63] 0.995 | [64] 0.974 | [65] 0.972 | [66] 0.947 | [67] 0.976 | [68] 0.966 | [69] 0.954 | [70] 0.97 | [71] 0.984

CNC(=O)n1nc(C)c(Cc2csc3ccc(Cl)cc23)c1C
active: [66] 0.855
inactive: [1] 0.995 | [2] 0.998 | [3] 0.984 | [4] 0.997 | [5] 0.991 | [6] 0.994 | [7] 0.997 | [8] 1.01 | [9] 0.993 | [10] 1 | [11] 0.943 | [12] 1 | [13] 0.99 | [14] 0.99 | [15] 0.976 | [16] 0.906 | [17] 0.959 | [18] 0.999 | [19] 0.993 | [20] 0.993 | [21] 0.928 | [22] 0.978 | [23] 0.95 | [24] 0.989 | [25] 0.949 | [26] 0.935 | [27] 0.893 | [28] 0.936 | [29] 0.921 | [30] 0.993 | [31] 0.94 | [32] 0.934 | [33] 0.961 | [34] 0.994 | [35] 0.931 | [36] 1.02 | [37] 0.983 | [38] 0.91 | [39] 0.951 | [40] 0.991 | [41] 0.996 | [42] 0.902 | [43] 0.937 | [44] 0.942 | [45] 0.917 | [46] 0.988 | [47] 0.933 | [48] 0.988 | [49] 0.988 | [50] 0.934 | [51] 0.993 | [52] 0.896 | [53] 0.993 | [54] 0.992 | [55] 0.925 | [56] 0.991 | [57] 0.926 | [58] 0.957 | [59] 1.03 | [60] 0.894 | [61] 0.997 | [62] 0.966 | [63] 0.936 | [64] 0.926 | [65] 0.993 | [67] 0.998 | [68] 0.999 | [69] 0.979 | [70] 0.991 | [71] 0.989
